Test results reported in ChEMBL document CHEMBL1201862, “PubChem BioAssay data set” (2004).
About 4,100 (7.1%) of roughly 58,000 sequences were called active. Rule as the data show it: active = GI50 up to about 1.1 µM and inactive = higher. The list is a sample of the results. Results with a measured potency or affinity are listed apart.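 Briefly, cells in 96-well plates were exposed to five compound concentrations for 48 h, and endpoints were estimated by linear interpolation. The concentration for 50% growth inhibition is given as GI50.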

test system: U-251; test: NCI tumour cell line growth inhibition, 48 h

Row | Substance | GI50 [µM]
1 | [Bis(aminomethyl)diethylsilane]tetrachloroplatinum(IV), CHEMBL2146203 | 2
2 | [Bis(aminomethyl)pentamethylenesilane]tetrachloropaltinum(IV), CHEMBL2146204 | 2.94
3 | [Bis(aminomethyl)tetramethylenesilane]tetrachloropaltinum(IV), CHEMBL2146189 | 3.59
4 | [Bis(aminomethyl)ethylmethylsilane]tetrachloroplatinum(IV), CHEMBL2146192 | 6.07
5 | CISPLATIN, CHEMBL11359 | 1.92
6 | cis-Bis[[(trimethylsilyl)methyl]amino]tetrachloroplatinum(IV), CHEMBL2146191 | 14.9
7 | [Bis(aminomethyl)dimethylsilane]dichloroplatinum (II), CHEMBL2146201 | 33.5
8 | [Bis(aminomethyl)tetramethylenesilane]dichloropaltinum(II), CHEMBL2146205 | 30.3
9 | [Bis(aminomethyl)dimethylsilane]tetrachloroplatinum(IV), CHEMBL2146190 | 9.42
10 | mu-(1,7-nanodiamine-N,N')bis-(cis-aminedichloroplatimum (II)), CHEMBL2146215 | 10.3
11 | [Bis(aminomethyl)pentamethylenesilane]dichloropaltinum(II), CHEMBL2146202 | 2.93
